Results published in PubChem BioAssay (NCATS).
Records with an inconclusive call do not appear. Active and inactive are the calls of the source. The call rests on the fitted dose curve; in most records, active means well fitted inhibition curve with a large enough effect; inconclusive means small, poorly fitted or top-dose-only effect; inactive means flat fitted curve, though single readings scatter. Peptide text beside a SMILES is read from it.

Tested on: CP265
Experiment: qHTS profiling for inhibitors of Plasmodium falciparum proliferation (AID 504749); further: nearly all actives have a fitted effect of over 60% in size;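 on activity, negative = inhibition: 0% = DMSO vehicle and full inhibition = artemisinin control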
Conditions: P. falciparum in erythrocytes, SYBR Green DNA, 72 h; series mostly up to 12.8 µM; activity, negative = inhibition: at the top concentration
Method in brief: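 SYBR Green fluorescence of parasite DNA, read after lysis and overnight dark incubation, measured growth over 72 h in erythrocyte culture at 0.3% parasitemia and 2.5% hematocrit. Data normalised to DMSO and 0.29 uM artemisinin, with plate-drift correction.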
Potency means the concentration at half of the fitted maximal effect.

SMILES	activity, negative = inhibition	Potency
CN(C)CCCOC1C(C(O)CO)OC2OC(C)(C)O[C@@H]21 (stereo partly specified)	0.583% [at 28.7 µM] (inactive)	–
CCC(C)C(=O)OC1CCC=C2C=CC(C)C(CCC3CC(O)CC(=O)O3)[C@@H]21 (stereo partly specified)	-4.14% [at 28.7 µM] (inactive)	–
CC(=O)OC1CCC2C3CCc4cc(O)ccc4C3CCC12C (stereo unspecified)	0.213% [at 28.7 µM] (inactive)	–
CC[C@@]12CCCN3CCc4c(n(c5ccccc45)[C@](O)(C(=O)OC)C1)C32 (stereo partly specified)	-7.49% [at 28.7 µM] (inactive)	–
NC(C(=O)O)[C@@H]1CC(Cl)=NO1 (stereo partly specified)	–	3.16 µM (active)
CN1CC(=O)N=C1N	-7.2% [at 28.7 µM] (inactive)	–
OCC1OC([S-])[C@H](O)C(O)C1O.[Au+] (stereo partly specified)	-3.04% [at 28.7 µM] (inactive)	–
CC(C)C1CCC(C(=O)NC(Cc2ccccc2)C(=O)O)CC1 (stereo unspecified)	-0.115% [at 28.7 µM] (inactive)	–
CCC(CCC(C)C1CCC2C3CC=C4CC(O)CC[C@@]4(C)C3CC[C@@]12C)C(C)C (stereo partly specified)	5.03% [at 28.7 µM] (inactive)	–
C[C@]12CCC(=O)C=C1CCC1C2C(=O)C[C@]2(C)C1CC[C@]2(O)C(=O)CO (stereo partly specified)	-15.9% [at 28.7 µM] (inactive)	–
OCC1O[C@H](OC2C(CO)O[C@@](O)(CO)C2O)C(O)C(O)C1O (stereo partly specified)	6.72% [at 28.7 µM] (inactive)	–
CC1(C)OC2CO[C@]3(COS(N)(=O)=O)OC(C)(C)OC3C2O1 (stereo partly specified)	0.807% [at 28.7 µM] (inactive)	–
CC1(C)OC2CC(=O)OC[C@@]23C1CC(=O)[C@]1(C)C3CC[C@@]2(C)C(c3ccoc3)OC(=O)C3O[C@@]321 (stereo partly specified)	-0.742% [at 28.7 µM] (inactive)	–
CCOC(=O)C1=CC(OC(CC)CC)C(NC(C)=O)C(N)C1 (stereo unspecified)	-14.8% [at 28.7 µM] (inactive)	–
COC1C=CO[C@@]2(C)Oc3c(C)c(O)c4c(O)c(c5c(nc6cc(C)ccn65)c4c3C2=O)NC(=O)/C(C)=C\C=CC(C)C(O)[C@@H](C)C(O)C(C)[C@@H](OC(C)=O)C1C (stereo partly specified)	–	11.2 µM (active)
COC(=O)C(Cc1ccccc1)NC(=O)C(N)CC(=O)O (stereo not drawn) (H-Asp-Phe-OMe; configuration not given here)	-10.5% [at 28.7 µM] (inactive)	–
